From PubChem BioAssay AID1402 (National Center for Advancing Translational Sciences (NCATS), 2008) come the findings set out here.

Structures are written as SMILES. Results filed as inconclusive are left out. Active and inactive are the calls of the source. Calls follow the shape of the dose curve; as a rule, active = well fitted curve in the direction sought with a large enough effect in the signal ratio; inconclusive = small, poorly fitted or top-dose-only effect, or effect the other way, or a change in a side signal; inactive = no such curve, though single readings can be large or run the other way; the % refers to the signal ratio.

Lutropin-choriogonadotropic hormone receptor (Homo sapiens), sequence (P22888 whole entry, looked up): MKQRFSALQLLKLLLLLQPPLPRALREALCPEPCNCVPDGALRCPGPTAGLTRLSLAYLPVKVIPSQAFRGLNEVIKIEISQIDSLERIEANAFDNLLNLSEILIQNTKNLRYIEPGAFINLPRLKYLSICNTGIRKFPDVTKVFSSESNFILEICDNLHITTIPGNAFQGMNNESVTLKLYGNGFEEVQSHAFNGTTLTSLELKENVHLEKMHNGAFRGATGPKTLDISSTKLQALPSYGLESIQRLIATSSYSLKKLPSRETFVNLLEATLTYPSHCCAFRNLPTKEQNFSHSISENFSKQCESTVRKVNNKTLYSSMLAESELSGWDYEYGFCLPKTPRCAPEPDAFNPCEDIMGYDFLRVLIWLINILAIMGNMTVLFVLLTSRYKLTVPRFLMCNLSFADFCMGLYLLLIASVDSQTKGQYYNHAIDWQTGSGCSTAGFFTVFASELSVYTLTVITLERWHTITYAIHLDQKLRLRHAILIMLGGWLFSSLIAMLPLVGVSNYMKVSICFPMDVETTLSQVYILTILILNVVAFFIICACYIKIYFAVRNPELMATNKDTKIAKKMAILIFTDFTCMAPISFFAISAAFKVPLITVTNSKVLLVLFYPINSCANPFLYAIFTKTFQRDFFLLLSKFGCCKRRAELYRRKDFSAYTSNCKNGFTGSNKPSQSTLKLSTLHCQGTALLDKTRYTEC

The assay concerns the target Lutropin-choriogonadotropic hormone receptor (Homo sapiens) (UniProt P22888). The experiment in a line: Counterscreen for Agonists of Thyroid Stimulating Hormone Receptor: HTRF Activity in a Luteinizing Hormone Receptor Cell Line. Particulars: HEK293-LHR cells, cAMP HTRF ratio, 30 min; series mostly up to 91.7 µM; activation (cAMP increase): at the top concentration. The text has this:
NIH Chemical Genomics Center [NCGC] NIH Molecular Libraries Screening Centers Network [MLSCN] MLSCN Grant: 1 X01 MH080680-01 PI Name: Dr. Marvin Gershengorn, NIH NCGC Assay Overview: Confirmation of Thyroid Stimulating Hormone Receptor Agonists TSH is an alpha/beta heterodimeric glycoprotein hormone secreted from the anterior pituitary gland which belongs to the glycoprotein hormone family. The actions of TSH are mediated by a seven-transmembrane receptor, which upon TSH binding couples preferentially to the G-alpha (s) protein (Gs), resulting in activation of adenylate cyclase and increase in cyclic adenosine 3', 5' monophosphate (cAMP). The TSH receptor (THSR) is mainly expressed in thyroid follicular cells and regulates their growth and function. Recombinant TSH is used to activate TSHR in patients with thyroid cancer receiving thyroid hormone suppression therapy and to screen for residual tumor after surgery, but it is expensive and must be administered intramuscularly. An orally active small molecule TSHR agonist would serve as an invaluable research tool for studying TSHR pharmacology and physiology, and would have multiple advantages in therapeutic settings. However, no selective small molecule agonist of the TSH receptor exists, and no small molecule screen for TSHR agonists has ever been reported. In order to confirm specificity of the compounds to the TSHR, a confirmatory assay was conducted on a similar family member, the Luteinizing Hormone (LH) receptor, transfected into a HEK 293 cell line, using an orthogonal detection technology to measure cAMP stimulation: antibody-based Homogeneous Time Resolved Fluorescence (HTRF).
NCGC Assay Protocol Summary: Homogeneous Time Resolved Fluorescence (HTRF) cAMP Assay. HEK 293 cells stably transfected with a vector containing the LH receptor and maintained under hygromycin selection were obtained from the laboratory of Dr. Marvin Gershengorn. Compounds were assayed using a HTRF cAMP detection kit (Cisbio) on the LH receptor transfected cell line. Briefly, 750 cells were plated in 2.5 ul/well of complete media (DMEM containing 10 % FCS, and 100 uM RO 20-1724) in 1536 well solid bottom white plates and 23 nl/well compound in DMSO solution or controls was added. Following 30 minute incubation at room temperature, 2.5 ul/well of labeled d2 cAMP and 2.5 ul/well of anti-cAMP antibody (both diluted 1:20 in lysis buffer) were added to each well using a flying reagent dispenser (Aurora Discovery, San Diego) . Plates were measured using the Envision plate reader (PerkinElmer, Boston, MA) with excitation at 330 nm and emissions of 615 nm and 660 nm. Keywords: Luteinizing hormone LH, Thyroid-stimulating hormone TSH, TSHR, TSHR agonist, quantitative high throughput screening, qHTS, HTS, probe identification, CNG, cAMP, cyclic nucleotide gated ion channel PubChem
Regarding `COc1ccc(C2Nc3ccccc3C(=O)N2Cc2ccco2)cc1COc1ccc([N+](=O)[O-])cc1` (configuration not stated), the “activation (cAMP increase)” value is 1.81% (inactive).
The value for `O=C1CC(c2ccccc2)CC2=C1C(c1ccco1)n1nc(C(F)(F)F)nc1N2` (configuration not stated) was 3.49% (inactive); that for `O=C1C2C3CCCC3=C3CCCC3C2C(=O)N1c1ccc(Cl)cc1` (configuration not stated) was 2.44% (inactive).
The value for `COc1cc(OC)cc(C(=O)N(Cc2ccco2)Cc2cccs2)c1` was 1.68% (inactive); that for `COc1cc(OC)c(C(=O)N(Cc2ccco2)Cc2cccs2)cc1OC` was 1.72% (inactive).
In the case of `COc1ccc(C2Nc3ccccc3C(=O)N2Cc2ccco2)cc1COc1c(C)cccc1C` (configuration not stated), the “activation (cAMP increase)” value was 2.23% (inactive).
For the compound `Cc1sc2ncn(/N=C/c3cn(-c4ccccc4)nc3-c3ccccc3)c(=O)c2c1C`, the “activation (cAMP increase)” value is 2.31% (inactive).
`Cc1nn(-c2ccccc2)c(N2CCCC2)c1/C=N/n1cnc2scc(-c3ccccc3)c2c1=O`: the “activation (cAMP increase)” value was 2.52% (inactive).
Under `NC(=O)c1nsc(C(=O)N(CC(=O)NC2CCCC2)Cc2ccc3c(c2)OCO3)c1N` stands 3.37% (inactive).
Under `COc1ccc(C2Nc3cccc(O)c3C(=O)N2Cc2ccccc2)cc1COc1ccc(NC(C)=O)cc1` (configuration not stated) stands 3.62% (inactive); under `O=C1CC(c2ccco2)CC2=C1C(c1ccccc1)n1nc(C(F)(F)F)nc1N2` (configuration not stated), 2.99% (inactive); under `O=c1c2c(-c3ccccc3)csc2ncn1/N=C/c1cn(-c2ccccc2)nc1-c1cccs1`, 1.85% (inactive).
In the case of `CCn1c(=O)c(C(=O)CN2CCCc3ccccc32)c(N)n(Cc2ccccc2)c1=O`, the “activation (cAMP increase)” value is 2.69% (inactive).
Under `O=C(COC(=O)C12CC3CC(CC(C3)C1)C2)NCc1ccco1` stands 2.36% (inactive); under `COc1ccc(C(=O)N(Cc2ccco2)Cc2cccs2)cc1`, 3.2% (inactive); under `NC(=O)c1nsc(C(=O)N(CC(=O)NCc2ccc3c(c2)OCO3)C2CCCC2)c1N`, 2.94% (inactive).
Under `COc1ccc(C(=O)N(Cc2ccco2)Cc2cccs2)c(O)c1` stands 2.94% (inactive).
As to `O=C(COC(=O)C12CC3CC(CC(Cl)(C3)C1)C2)NCc1ccco1`, the “activation (cAMP increase)” value was 4.42% (inactive).
`NC(=O)c1nsc(C(=O)N(CC(=O)NCc2ccc3c(c2)OCO3)C2CCCCC2)c1N`: the “activation (cAMP increase)” value was 1.56% (inactive).
Under `O=C1C2C3CCCC3=C3CCCC3C2C(=O)N1c1cccc(Cl)c1` (configuration not stated) stands 1.77% (inactive); under `COc1ccc(C2Nc3ccccc3C(=O)N2Cc2ccco2)cc1COc1ccc(NC(C)=O)cc1` (configuration not stated), 3.62% (inactive); under `O=C(COC(=O)C12CC3CC(CC(O)(C3)C1)C2)NCc1ccco1`, 1.68% (inactive).
The value for `O=C1C2C3CCCC3=C3CCCC3C2C(=O)N1c1ccc(F)cc1` (configuration not stated) was 0.715% (inactive); that for `O=C1C2C3CCCC3=C3CCCC3C2C(=O)N1c1ccccc1Cl` (configuration not stated) was 1.18% (inactive); that for `CC(NC(=O)COC(=O)c1ccco1)C12CC3CC(CC(C3)C1)C2` (configuration not stated) was 3.79% (inactive).
The value for `O=C(COC(=O)C12CC3CC(CC(Br)(C3)C1)C2)NCc1ccco1` was 4.71% (inactive); that for `O=C(COC(=O)C12CC3CC(CC(C3)C1)C2)NCC1CCCO1` (configuration not stated) was 3.45% (inactive).
